Experiment [1] can be described thus: AP1 Signaling Pathway (AID 357; active means well fitted curve in either direction with a large enough effect, not every such curve was filed as active; further: on the % scale 0 is the no-effect control and ±100 the full control effect). The conditions noted are these: ME-180 AP-1-bla reporter, EGF-induced, beta-lactamase ratio, 5 h; at 7.69 µM (top of the series) unless noted. The procedure, abridged: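 Read-out was the 460nm/530nm emission ratio (excitation 405nm) after CCF4 loading for 2.5 hours at room temperature. Cells carried an AP-1-driven beta-lactamase reporter, were stimulated with EC50 EGF plus compound for 5 hours, and AC50 values came from titrations.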

For experiment [2], the target named is Cytochrome P450 1A2 (Homo sapiens) (UniProt P05177). Put plainly: p450-cyp1a2 (AID 410; calls by dose curve; further: potency means the concentration at half of the fitted maximal effect;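 on activity change, negative = inhibition: -100% = full effect of reference inhibitor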). The method, boiled down: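 Luminescent readout of luciferin formed from Luciferin-ME by human CYP1A2; data normalized against complete inhibition by 57 uM furafylline. Enzyme 20nM, substrate 100uM at Km, 100mM KPO4 buffer, 60 min reaction at room temperature.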
Sequence of Cytochrome P450 1A2 (Homo sapiens) (P05177 whole entry, looked up): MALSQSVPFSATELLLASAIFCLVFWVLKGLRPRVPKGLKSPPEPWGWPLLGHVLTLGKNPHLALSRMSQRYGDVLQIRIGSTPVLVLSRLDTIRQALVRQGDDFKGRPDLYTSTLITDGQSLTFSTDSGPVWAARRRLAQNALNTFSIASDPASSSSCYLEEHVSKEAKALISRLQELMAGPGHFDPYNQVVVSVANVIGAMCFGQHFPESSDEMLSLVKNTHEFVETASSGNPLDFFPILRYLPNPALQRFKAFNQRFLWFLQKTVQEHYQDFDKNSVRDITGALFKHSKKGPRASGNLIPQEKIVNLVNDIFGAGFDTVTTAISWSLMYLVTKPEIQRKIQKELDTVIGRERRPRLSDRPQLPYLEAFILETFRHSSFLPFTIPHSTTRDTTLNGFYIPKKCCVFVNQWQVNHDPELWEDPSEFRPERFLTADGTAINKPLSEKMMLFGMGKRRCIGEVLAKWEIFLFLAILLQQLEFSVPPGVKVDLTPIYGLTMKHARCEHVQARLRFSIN
Experiment [3] is described as follows: NFAT Signaling Pathway (AID 444; active means well fitted curve in either direction with a large enough effect, not every such curve was filed as active;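 further: carbachol stimulus at about its EC50 of 1 µM final; on the % scale 0 is the no-effect control and ±100 the full control effect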). As to conditions: Jurkat NFAT-bla M1, carbachol, beta-lactamase ratio, 5 h; at 7.69 µM (top of the series) unless noted. The procedure, abridged:
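Jurkat cells carrying an NFAT-driven β-lactamase reporter and co-transfected muscarinic M1 receptor were treated with compound plus carbachol (1 uM final, an EC50 level) for 5 h at 37 °C. CCF4 loading followed for 1 h at RT; 460/530 nm ratio gave %activity.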

The nature of experiment [4]: Stat Signaling Pathway (AID 446; active means well fitted curve in either direction with a large enough effect, not every such curve was filed as active;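 further: ME-180 cervical cancer cells given 40 pM IL-6 alongside compound; SIE-controlled beta-lactamase reporter measured as 460/530 nm FRET emission ratio; on the % scale 0 is the no-effect control and ±100 the full control effect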). The conditions noted are these: ME-180 SIE beta-lactamase reporter, IL-6 stimulated, 5 h; at 7.69 µM (top of the series) unless noted. The method, boiled down: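 ME-180 SIE-bla cells; overnight plating; cpd + IL-6 40 pM, 5 h, 37 C; LiveBLAzer 2.5 h RT; 460/530 nm emission ratio. Normalized to 300 pM IL-6 and 125 nM JAK inhibitor controls.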

For experiment [5], the target named is Glucocorticoid receptor (Homo sapiens) (UniProt P04150). Put plainly: GR-GFP Redistribution (AID 450;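 active means compounds whose dose series gives a full or clear partial fitted curve of increased nuclear translocation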; further: potency means the concentration at half of the fitted maximal effect). As to conditions: U2OS GR-GFP nuclear translocation, laser cytometry, 2 h.
Sequence of Glucocorticoid receptor (Homo sapiens) (P04150 whole entry, looked up, the tested form may be a part): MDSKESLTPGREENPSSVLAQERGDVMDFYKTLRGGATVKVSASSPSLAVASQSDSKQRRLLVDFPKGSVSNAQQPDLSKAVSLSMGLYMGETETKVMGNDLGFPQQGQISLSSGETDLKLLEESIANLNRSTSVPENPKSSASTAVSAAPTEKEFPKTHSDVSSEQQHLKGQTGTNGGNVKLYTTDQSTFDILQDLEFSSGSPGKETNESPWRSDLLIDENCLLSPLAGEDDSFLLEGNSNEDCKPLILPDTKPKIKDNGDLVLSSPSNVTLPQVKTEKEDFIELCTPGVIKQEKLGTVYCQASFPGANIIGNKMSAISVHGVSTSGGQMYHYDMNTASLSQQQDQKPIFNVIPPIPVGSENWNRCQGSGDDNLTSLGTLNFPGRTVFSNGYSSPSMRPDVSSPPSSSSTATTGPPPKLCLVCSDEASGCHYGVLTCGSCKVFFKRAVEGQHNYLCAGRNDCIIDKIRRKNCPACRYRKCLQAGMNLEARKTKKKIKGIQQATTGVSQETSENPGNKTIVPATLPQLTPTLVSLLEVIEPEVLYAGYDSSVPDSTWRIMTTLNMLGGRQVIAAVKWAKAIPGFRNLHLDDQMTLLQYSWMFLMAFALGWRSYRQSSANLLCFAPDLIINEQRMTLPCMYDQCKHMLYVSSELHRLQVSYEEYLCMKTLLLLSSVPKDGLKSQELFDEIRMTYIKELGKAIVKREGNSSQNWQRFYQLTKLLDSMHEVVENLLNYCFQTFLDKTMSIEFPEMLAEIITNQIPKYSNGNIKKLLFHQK
Experiment [6] has the same target. Briefly: GR-EFC Redistribution (AID 451; calls by dose curve; further: potency means the concentration at half of the fitted maximal effect). The conditions noted are these: CHO-K1 GR-EFC translocation, beta-gal luminescence, 2 h. The procedure, abridged: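 CHO-K1 cells stably expressing nuclear-localized β-gal enzyme acceptor and GR fused C-terminally to the enzyme donor fragment; ligand-driven nuclear translocation restores β-gal by complementation. Compounds titrated up to 46 uM final, 2 h at 37 °C; luminescence read.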

Experiment [7] deals with Mitogen-activated protein kinase 10 (Mus musculus) (UniProt Q61831). Put plainly: JNK3 AlphaScreen Assay (AID 530; active means well fitted curve in either direction with a large enough effect, not every such curve was filed as active;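 further: kinase came from lysate of stimulated human HepG2 cells; signal reports phosphorylation of biotinylated GST-cJun 1-79 at Ser73 with 10 µM ATP; on the % scale 0 is the no-effect control and ±100 the full control effect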). The method, boiled down: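 Inhibitors reduce antibody binding to phosphorylated biotin-cJun, lowering AlphaScreen luminescence. Lysates from HepG2 cells pre-activated by IL-1beta plus TNF-alpha supplied JNK3; compounds were titrated.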
On the technique in general: In Alpha technology, singlet oxygen from a donor bead excites a nearby acceptor bead.

Experiment [8] deals with Cytochrome P450 3A4 (Homo sapiens) (UniProt P08684). Briefly: qHTS Assay for Activators of Cytochrome P450 3A4 (AID 885). Further: nearly all actives have a fitted effect of over 65% in size. The procedure, abridged:
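20nM CYP3A4 + 25uM Luciferin-PPXE (=KM), 200mM KPO4; cpd 10 min RT; NADPH regen, 60 min RT; stop w/ detection buffer, 20 min; luminescence. Normalized to 57 uM ketoconazole.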
On the technique in general: Quantitative high-throughput screening tests each substance at several concentrations.

Experiment [9] concerns the target Dual specificity protein kinase CLK4 (Homo sapiens) (UniProt Q9HAZ1). Put plainly: qHTS Assay for Inhibitors of CDC-like Kinase 4 (Kinase-Glo Assay) (AID 1770). Further: nearly all actives have a fitted effect of over 65% in size. Further: potency means the concentration at half of the fitted maximal effect. The procedure, abridged: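 Luminescent ATP-depletion read-out (Kinase-Glo) after 4.5 h room-temperature reaction of Clk4 (25 nM final) with RS peptide (100 uM) and ATP (1 uM), pH 7.5 Tris buffer with MgCl2 and DTT.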

Experiment [10] has the same target. Put plainly: qHTS Assay for Inhibitors of CDC-like Kinase 4 (ADP-Glo Assay) (AID 1771). Further: nearly all actives have a fitted effect of over 70% in size. Further: potency means the concentration at half of the fitted maximal effect. The procedure, abridged: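 Luminescence from ADP-Glo reports ADP produced by 25 nM Clk4 acting on 100 uM RS repeat peptide with 1 uM ATP over 1 hr at room temperature; residual ATP is depleted before ADP is converted to ATP for detection.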
The target is the same in experiment [11]. Briefly: qHTS Assay for Inhibitors of CDC-like Kinase 4 (ADP-FP Assay) (AID 1795).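 Further: recombinant human CLK4 phosphorylating RS repeat peptide at 1 µM ATP; on the % scale 0 is the no-effect control and ±100 the full control effect; nearly all actives have a fitted effect of over 60% in size.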 The procedure, abridged:
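Kinase activity was measured as ADP production using Transcreener orange tracer (4 nM) and ADP antibody (1 ug/mL) fluorescence polarization, with ADP calculated from a calibration curve. The 1 h reaction contained 6.25 nM Clk4, 1 uM ATP and 100 uM RS peptide at pH 7.5 with Mg2+.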

Experiment [12] concerns the target Ubiquitin carboxyl-terminal hydrolase 1 (Homo sapiens) (UniProt O94782). Briefly: Inhibitors of USP1/UAF1: Pilot qHTS (AID 504865).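 Further: rhodamine fluorescence freed from ubiquitin-rhodamine substrate followed over time; top concentration of the series differs between compounds; on the % scale 0 is the no-effect control and ±100 the full control effect; nearly all actives have a fitted effect of over 35% in size.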 The procedure, abridged: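 Deubiquitinase activity followed as kinetic rhodamine fluorescence release from 150 nM Ub-Rho. 1 nM USP1/UAF1 with compound, after 15 min room-temperature preincubation, in HEPES pH 7.8 buffer containing TCEP, EDTA, BSA and Tween-20.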

A short description of experiment [13]: Confirmatory qHTS for small molecule stabilizers of the endoplasmic reticulum resident proteome: Secreted ER Calcium Modulated Protein (SERCaMP) assay (AID 1508628). Further: nearly all actives have a fitted effect of over 40% in size. Further: potency means the concentration at half of the fitted maximal effect. The method, boiled down:
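SH-SY5Y cells stably expressing GLuc-SERCaMP, treated 16 h with compound (primary 1.53, 7.67, 38.3 uM; confirmation 11 concentrations, up to 76.6 uM), then 100 nM thapsigargin for 4 h. Secreted Gaussia luciferase in medium read by coelenterazine luminescence.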

Experiment [14] in a line: Cell Viability qHTS for small molecule stabilizers of the endoplasmic reticulum resident proteome (AID 1508629). The conditions noted are these: cell viability counter-screen, 100 nM thapsigargin for final 4 h.
The nature of experiment [15]: qHTS Assay for Lipid Storage Modulators (AID 1519; calls by dose curve). The conditions noted are these: Drosophila S3 cells, BODIPY lipid droplet/cell ratio, laser cytometry, cells loaded with oleic acid; for activity change, negative = inhibition: at 57.5 µM (top of the series). The method, boiled down:
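Cells seeded at 5,000 per well were treated with compounds over a concentration series and loaded with oleic acid (400 uM, as added). Lipid droplet fluorescence (488 nm excitation, 500-530 nm channel) was read by laser-scanning cytometry and normalized to 20 uM Triacsin C.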

The target of experiment [16] is Lysosomal acid glucosylceramidase (Homo sapiens) (UniProt P04062). Put plainly: Glucocerebrosidase-p2 (AID 348; in the data active means potency below about 10 µM; further: potency means the concentration at half of the fitted maximal effect). The conditions noted are these: purified GBA, blue fluorogenic substrate, 40 min. The procedure, abridged:
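Compounds titrated from 0.6 nM upwards against 0.2 nM enzyme in pH 5.9 citric acid/KH2PO4, taurocholate, tween-20; blue fluorogenic substrate 80 uM, 40 min room temperature, stopped and read Ex 365/Em 440 for AC50.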

In experiment [17] the target is 3',5'-cyclic-AMP phosphodiesterase 4B (Homo sapiens) (UniProt Q07343). Put plainly: qHTS Assay for Inhibitors of PDE-IV (AID 607; active means well fitted activation curve with a large enough effect in the main read-out, with a control signal flat, not every such curve was filed as active; further: % of control where 0% means no effect). The method, boiled down:
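ACTOne HEK293 cells carry a modified cAMP-gated CNG channel and express endogenous PDE4; plated 1000 cells/well, compounds up to 22.9 uM final. Membrane-potential dye fluorescence (ex 535/em 590) was read; parental cells received 10 uM forskolin + 100 uM RO 20-1724.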

Experiment [18] can be described thus: Counterscreen qHTS for small molecule stabilizers of the endoplasmic reticulum resident proteome: GLuc-NoTag assay (AID 1508627). Further: potency means the concentration at half of the fitted maximal effect.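 On activity change, negative = inhibition: SH-SY5Y cells given compound then 100 nM thapsigargin to empty ER calcium; 0% = thapsigargin alone and -100% = DMSO vehicle control.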 The method, boiled down:
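SH-SY5Y cells stably expressing constitutively secreted GLuc (no SERCaMP tag) were pre-incubated 5 h, treated with compound for 19 h, then 100 nM thapsigargin for 4 h at 37C; medium GLuc read by coelenterazine luminescence.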
On the technique in general: Counterscreens check selectivity or assay interference.

The nature of experiment [19]: Confirmation and Secondary Assay for Modulators of Hemoglobin Beta Chain Splicing at IVS2 654 locus (AID 910).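 Further: per-well total GFP intensity by laser scanning cytometry after 2-day treatment; % of control where 0% means no effect.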 The method, boiled down:
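HeLa cells stably carrying EGFP interrupted by mutant beta-globin IVS2-654 intron (CMV-driven) were treated with compound for 2 days at 37C; corrected splicing was scored as total peak GFP intensity per well (488 nm excitation, 500-520 nm emission).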

Experiment [20] can be described thus: Confirmation and Secondary Assay for Modulators of Hemoglobin Beta Chain Splicing at IVS2 705 locus (AID 930).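 Further: HeLa cells stably expressing the EGFP-705 splicing reporter; GFP fluorescence per well restored by corrected splicing of the IVS2-705 intron in EGFP; % of control where 0% means no effect.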 The method, boiled down:
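Stable HeLa line with EGFP disrupted by mutant beta-globin intron 2 (705). Overnight attachment, then 2 days of compound at 37C, 5% CO2. Signal: peak GFP intensity summed over objects 5-250 µm.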

The nature of experiment [21]: qHTS Assay for Identification of Small Molecule Agonists for Hypoxia Response Element Signaling Pathway (AID 914; active means well fitted activation curve with a large enough effect in the signal ratio, with a control signal flat, not every such curve was filed as active; the % refers to the signal ratio; further: % of control where 0% means no effect). As to conditions: ME-180 (cervical carcinoma) HRE-bla reporter, beta-lactamase ratio, CoCl2, 17 h; activation: stronger effect = higher value. The procedure, abridged:
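Reporter activity (beta-lactamase, CCF4 460nm/530nm ratio) in HRE-bla ME-180 cells is recorded after 17 h compound exposure with EC50 CoCl2 at 37 degrees Celsius. AC50 values come from titration data.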

The mark [22] stands for this setting: measured here: cell count channel max response.
The mark [23] stands for this setting: measured here: lipid channel max response.

Inconclusive results are not listed. Active and inactive are the calls of the source. Unless noted, the call rests on the fitted dose curve; in most records, active means well fitted curve in the direction sought with a large enough effect; inconclusive means small, poorly fitted or top-dose-only effect, or another doubt; inactive means no such curve, though single readings can be large; an effect the other way counts as inactive or inconclusive.

Sequence of 3',5'-cyclic-AMP phosphodiesterase 4B (Homo sapiens) (Q07343 whole entry, looked up): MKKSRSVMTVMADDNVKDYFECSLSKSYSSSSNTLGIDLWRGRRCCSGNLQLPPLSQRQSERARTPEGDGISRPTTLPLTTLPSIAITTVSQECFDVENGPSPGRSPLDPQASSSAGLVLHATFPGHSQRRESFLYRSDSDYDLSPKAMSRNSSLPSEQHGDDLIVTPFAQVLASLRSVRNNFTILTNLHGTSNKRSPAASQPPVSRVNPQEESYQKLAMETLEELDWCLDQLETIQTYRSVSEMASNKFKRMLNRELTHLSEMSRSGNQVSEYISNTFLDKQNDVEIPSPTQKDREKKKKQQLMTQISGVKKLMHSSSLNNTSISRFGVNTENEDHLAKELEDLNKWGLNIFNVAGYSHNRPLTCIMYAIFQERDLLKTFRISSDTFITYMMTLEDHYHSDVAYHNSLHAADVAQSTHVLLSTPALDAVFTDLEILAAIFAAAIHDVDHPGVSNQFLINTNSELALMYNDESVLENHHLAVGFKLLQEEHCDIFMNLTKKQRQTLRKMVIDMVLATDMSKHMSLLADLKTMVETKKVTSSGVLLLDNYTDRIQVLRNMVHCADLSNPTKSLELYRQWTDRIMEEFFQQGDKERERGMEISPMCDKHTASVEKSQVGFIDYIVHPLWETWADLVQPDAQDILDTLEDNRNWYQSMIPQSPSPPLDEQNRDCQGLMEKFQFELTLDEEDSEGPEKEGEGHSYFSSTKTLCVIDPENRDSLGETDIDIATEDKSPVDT
Sequence of Dual specificity protein kinase CLK4 (Homo sapiens) (Q9HAZ1 whole entry, looked up): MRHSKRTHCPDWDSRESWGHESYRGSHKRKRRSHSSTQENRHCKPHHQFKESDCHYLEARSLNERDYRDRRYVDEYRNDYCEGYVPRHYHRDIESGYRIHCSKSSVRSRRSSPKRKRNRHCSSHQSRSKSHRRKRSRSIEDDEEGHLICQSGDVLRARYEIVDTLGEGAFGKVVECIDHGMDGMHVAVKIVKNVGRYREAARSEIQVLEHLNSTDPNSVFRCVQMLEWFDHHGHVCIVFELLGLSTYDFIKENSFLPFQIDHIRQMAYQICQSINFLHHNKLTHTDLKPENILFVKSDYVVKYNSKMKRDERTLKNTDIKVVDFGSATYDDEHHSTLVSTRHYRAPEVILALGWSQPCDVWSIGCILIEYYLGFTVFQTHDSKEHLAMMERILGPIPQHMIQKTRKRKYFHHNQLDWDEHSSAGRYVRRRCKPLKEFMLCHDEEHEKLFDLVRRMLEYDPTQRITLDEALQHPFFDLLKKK
Sequence of Lysosomal acid glucosylceramidase (Homo sapiens) (P04062 whole entry, looked up): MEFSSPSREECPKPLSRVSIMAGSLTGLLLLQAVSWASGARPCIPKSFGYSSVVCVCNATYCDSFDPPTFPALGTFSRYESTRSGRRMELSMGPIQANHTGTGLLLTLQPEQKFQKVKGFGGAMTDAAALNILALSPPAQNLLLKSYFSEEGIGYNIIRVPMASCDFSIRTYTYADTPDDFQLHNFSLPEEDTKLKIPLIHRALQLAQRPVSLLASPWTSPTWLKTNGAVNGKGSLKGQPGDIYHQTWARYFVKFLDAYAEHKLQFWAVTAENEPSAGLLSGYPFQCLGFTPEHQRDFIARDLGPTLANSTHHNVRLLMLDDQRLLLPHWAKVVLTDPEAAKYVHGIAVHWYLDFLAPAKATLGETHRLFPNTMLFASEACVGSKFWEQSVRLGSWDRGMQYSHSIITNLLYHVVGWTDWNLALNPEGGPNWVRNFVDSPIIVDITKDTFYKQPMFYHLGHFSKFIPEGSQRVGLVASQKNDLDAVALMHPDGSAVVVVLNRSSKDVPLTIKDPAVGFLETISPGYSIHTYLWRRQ
Sequence of Ubiquitin carboxyl-terminal hydrolase 1 (Homo sapiens) (O94782 whole entry, looked up): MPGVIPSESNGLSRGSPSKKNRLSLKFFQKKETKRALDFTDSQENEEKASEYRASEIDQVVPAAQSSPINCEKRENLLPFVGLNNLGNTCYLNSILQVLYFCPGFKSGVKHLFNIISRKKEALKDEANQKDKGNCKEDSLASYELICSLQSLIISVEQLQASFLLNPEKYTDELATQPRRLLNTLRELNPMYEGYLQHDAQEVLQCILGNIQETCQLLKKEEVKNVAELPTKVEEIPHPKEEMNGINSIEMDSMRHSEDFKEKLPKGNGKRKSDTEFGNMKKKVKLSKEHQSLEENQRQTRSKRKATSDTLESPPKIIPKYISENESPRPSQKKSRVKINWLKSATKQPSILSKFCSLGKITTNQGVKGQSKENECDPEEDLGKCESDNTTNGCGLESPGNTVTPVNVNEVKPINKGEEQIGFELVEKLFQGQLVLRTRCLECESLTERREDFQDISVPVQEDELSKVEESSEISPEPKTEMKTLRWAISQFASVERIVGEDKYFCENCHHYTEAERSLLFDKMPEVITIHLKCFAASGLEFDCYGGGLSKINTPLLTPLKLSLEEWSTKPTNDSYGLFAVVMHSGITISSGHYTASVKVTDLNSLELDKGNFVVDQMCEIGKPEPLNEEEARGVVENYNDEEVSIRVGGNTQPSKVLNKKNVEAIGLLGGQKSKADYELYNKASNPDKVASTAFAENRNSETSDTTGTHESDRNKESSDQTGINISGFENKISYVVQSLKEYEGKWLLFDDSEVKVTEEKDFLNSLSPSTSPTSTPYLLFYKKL
Sequence of Cytochrome P450 3A4 (Homo sapiens) (P08684 whole entry, looked up): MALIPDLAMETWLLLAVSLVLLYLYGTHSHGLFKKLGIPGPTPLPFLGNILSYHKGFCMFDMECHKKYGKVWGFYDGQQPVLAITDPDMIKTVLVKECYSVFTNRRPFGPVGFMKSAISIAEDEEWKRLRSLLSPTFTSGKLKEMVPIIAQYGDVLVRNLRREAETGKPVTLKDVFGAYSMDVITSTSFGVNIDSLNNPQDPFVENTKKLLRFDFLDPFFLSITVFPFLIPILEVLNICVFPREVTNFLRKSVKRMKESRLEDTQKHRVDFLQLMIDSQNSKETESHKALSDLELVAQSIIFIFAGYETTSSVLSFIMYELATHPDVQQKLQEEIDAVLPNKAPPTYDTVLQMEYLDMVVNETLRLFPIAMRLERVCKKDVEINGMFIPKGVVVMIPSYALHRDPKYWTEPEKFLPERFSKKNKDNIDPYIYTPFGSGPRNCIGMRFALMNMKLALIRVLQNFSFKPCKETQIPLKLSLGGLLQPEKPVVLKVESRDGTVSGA

For `COCCn1c(=O)c(-c2ccccc2)nc2cnc(Oc3ccc(OC)cc3)nc21`, the activity change, negative = inhibition in experiment [1] is -27.8% (inactive); in experiment [3], 0.481% (inactive). The Potency was 1.26 µM (active) in experiment [2], > 9.22 µM (inactive) in experiment [5], > 46 µM (inactive) in experiment [6] and 39.8 µM (active) in [13]. Besides, in experiment [4], the activity, negative = inhibition was -10.2% (inactive). Moreover, the compound was classed as inactive in experiment [7]. Besides, the Potency entry in [8], in experiment [9], in experiment [10], in [11] and in [12] was “inactive” throughout. Moreover, the max response in [14] is 4.93% (inactive).
Turning to `O=c1c(CCc2ccccc2)nc2cnc(N3CCNCC3)nc2n1Cc1ccc(F)cc1`, the activity change, negative = inhibition in [1] was -10.5% (inactive); in experiment [15], 2.57% (inactive). Moreover, the Potency in [2] was 10 µM (active); in experiment [5] it was > 9.22 µM (inactive); in [6], > 46 µM (inactive). Further, the activity, negative = inhibition in experiment [4] was 16.5% (inactive). Further, in experiment [7], the outcome was inactive. Further, the max response was 12.8% in [15] (setting [22]), 11.7% in [15] (setting [23]) and -14.8% (inactive) in experiment [14]. The Potency result in experiment [13] is “inactive”.
For the compound `O=c1c(-c2cc(F)cc(F)c2)nc2cnc(N3CCNCC3)nc2n1-c1ccccc1`, the Potency was > 11.4 µM (inactive) in experiment [16]; > 9.22 µM (inactive) in [5]; > 46 µM (inactive) in experiment [6]; 15.8 µM (active) in [9]; 22.4 µM (active) in experiment [10]. The compound was called inactive in [7]. In addition, the Potency entry in [17], in [12] and in experiment [18] was “inactive” in each case. For the same compound, the activity change, negative = inhibition in experiment [15] is 4.01% (inactive). Further, the max response amounted to 3.1% in experiment [15] (setting [22]) and 4.03% in experiment [15] (setting [23]).
Consider `O=C(c1cc(C(F)(F)F)cc(C(F)(F)F)c1)N1CCC2(CC1)CN(c1ccccn1)C2`, for which the Potency is 0.37 µM (active) in experiment [16] and > 46 µM (inactive) in experiment [6]. In addition, in experiment [1], the activity change, negative = inhibition was -8.97% (inactive). Moreover, the Potency result in [2], in experiment [17] and in experiment [13] was “inactive” in each case. Besides, in [4], the activity, negative = inhibition was -17.5% (inactive). Besides, the call in [7] was inactive. Moreover, in [14], the max response was -18% (inactive).
For the compound `Cc1cccc(CNc2ncnc3ccc(-c4ccccc4CN(C)C)cc23)c1`, the Potency in [16] was > 11.4 µM (inactive); in [5], > 46 µM (inactive); in [6], > 46 µM (inactive); in experiment [18] it was 0.447 µM (active). Besides, the activity change, negative = inhibition in experiment [1] is -7.85% (inactive); in experiment [15], 3.56% (inactive). In addition, the activity, negative = inhibition in experiment [4] was -2.09% (inactive). Further, the compound was classed as inactive in experiment [7], in experiment [19] and in experiment [20]. The max response was -10.3% in [15] (setting [22]) and -6.74% in experiment [15] (setting [23]).
Turning to `Cc1ccccc1-c1nc(NC2CCNCC2)c2ccccc2n1`, the Potency in [16] is > 11.4 µM (inactive); in [2], 20 µM (active); in experiment [5], > 46 µM (inactive); in experiment [6], > 46 µM (inactive); in experiment [13] it was 31.6 µM (active). In addition, the activity change, negative = inhibition in [1] was 19.1% (inactive); in [3], 0.36% (inactive). Further, the activity, negative = inhibition in [4] was -7.16% (inactive). Also, the call in experiment [7], in [19] and in [20] was inactive. The Potency result in experiment [17] was “inactive”. The activation in [21] was 12.4% (inactive).
`C=C1CCC[C@]2(C)C[C@H]3OC(=O)[C@H](CNCCc4ccccc4OC)C3CC12` (stereo partly drawn): in experiment [13], the Potency result is “inactive”. Moreover, the max response in [14] was -12.1% (inactive).

Values taken from PubChem BioAssay (NCATS).
